# Data reported in the supplement of paper PMC13380429.
# Structures can show the parent of a compound that is named as a salt.
# Tests used:
# [1] = tested on: Vero E6 infected with SARS-CoV-2; test: morphology score (similarity to uninfected cells); higher = more like uninfected cells; conditions: 24 h
# [2] = tested on: Vero E6 infected with SARS-CoV-2; test: SARS-CoV-2 infection rate relative to infected DMSO; higher = more infection, active = 60 or less; conditions: 24 h
SMILES,morphology score [1],SARS-CoV-2 infection rate [2]
CC(N)Cc1ccc(O)cc1 (stereo not given) [hydroxyamphetamine] (10 µM),-0.0633,104% (inactive)
COc1cc(C)nc(-n2nc(C)cc2OC)n1 [epirizole] (10 µM),0.0529,111% (inactive)
CCN1CCN(c2ccc(Nc3cc(N(C)C(=O)Nc4c(Cl)c(OC)cc(OC)c4Cl)ncn3)cc2)CC1 (0.833333 µM),-0.0528,117% (inactive)
C#C[C@]1(O)CC[C@H]2[C@@H]3CCC4=CC(=O)CC[C@@H]4[C@H]3C(=C)C[C@@]21CC [etonogestrel] (10 µM),0.249,90.5% (inactive)
O=C(O)c1cc(C(=O)O)c(C(=O)N(Cc2cccc(Oc3ccccc3)c2)[C@H]2CCCc3ccccc32)cc1C(=O)O (10 µM),0.189,95.5% (inactive)
Nc1nc(=O)n([C@@H]2CS[C@H](CO)O2)cc1F [emtricitabine] (10 µM),0.154,114% (inactive)
Cc1cc(OCCN2CCOCC2)nn1-c1ccc2ccccc2c1 (10 µM),0.0539,99.5% (inactive)
CCC(=O)O[C@@H](O[P@@](=O)(CCCCc1ccccc1)CC(=O)N1C[C@H](C2CCCCC2)C[C@H]1C(=O)O)C(C)C [fosinopril] (10 µM),-0.0286,104% (inactive)
O=C(OCCO)c1ccccc1O [2-hydroxyethyl-salicylate] (10 µM),-0.198,108% (inactive)
C[C@H]1NCc2cc(-c3ccc4c(=O)c(C(=O)O)cn(C5CC5)c4c3OC(F)F)ccc21 [garenoxacin] (10 µM),0.0451,102% (inactive)
NC(=O)NC1NC(=O)NC1=O (stereo not given) [allantoin] (10 µM),-0.0426,104% (inactive)
Cc1cc(O)c2c(c1)C(=O)c1cc(O)cc(O)c1C2=O [emodin] (10 µM),0.146,106% (inactive)
Cc1cc(-c2cc(OC(=O)c3ccccc3)ccc2Cl)cc2nnc(Nc3ccc(OCCN4CCCC4)cc3)nc12 (10 µM),-0.0439,114% (inactive)
COc1cc2nc(N3CCCN(C)CC3)nc(NC3CCN(Cc4ccccc4)CC3)c2cc1OC (0.833333 µM),0.456,73.5% (inactive)
C=CCn1c(=O)c2cnc(Nc3ccc(N4CCN(C)CC4)cc3)nc2n1-c1cccc(C(C)(C)O)n1 (10 µM),-0.0169,96% (inactive)
O=C(Cc1ccc(Cl)c(Cl)c1)N1CCCC[C@@H]1CN1CCCC1 (10 µM),0.168,91.5% (inactive)
O=C1OC(OC(=O)c2cccnc2Nc2cccc(C(F)(F)F)c2)c2ccccc21 (stereo not given) [talniflumate] (10 µM),-0.0899,108% (inactive)
COc1cccc2c1C(=O)c1c(O)c3c(c(O)c1C2=O)C[C@@](O)(C(=O)CO)C[C@@H]3O[C@H]1C[C@H](N)[C@@H](O)[C@H](C)O1 [Epirubicin Hydrochloride] (10 µM),-0.016,108% (inactive)
CSc1nc(-c2ccc(F)cc2)c(-c2ccnc(N[C@@H](C)c3ccccc3)c2)[nH]1 (10 µM),-0.159,107% (inactive)
O=C(Nc1ccccc1)N1CCN(c2nc(-c3ccccc3)ns2)CC1 (10 µM),-0.272,112% (inactive)

SMILES,morphology score [1],SARS-CoV-2 infection rate [2]
CC(SC(=O)c1cccs1)C(=O)NCC(=O)O (stereo not given) [stepronin] (10 µM),-0.0157,113% (inactive)
COc1nccc(-c2c(-c3ccc(F)cc3)ncn2C2CCNCC2)n1 (10 µM),-0.0202,98.5% (inactive)
CNC(=O)[C@H](Cc1ccccc1)NC(=O)[C@H](CC(C)C)[C@H](CSc1cccs1)C(=O)NO [batimastat] (10 µM),0.0292,104% (inactive)
C[C@@H](c1nc(-c2ccc(C#N)cc2)cs1)[C@](O)(Cn1cncn1)c1cc(F)ccc1F [isavuconazole] (10 µM),-0.116,113% (inactive)
O=C1C2C=Nc3ccccc3C2=NN1c1ccc(Cl)cc1 (stereo not given) (10 µM),-0.264,120% (inactive)
C[C@@H](c1nc(-c2ccc(C#N)cc2)cs1)[C@](O)(Cn1cncn1)c1ccc(F)cc1F [ravuconazole] (10 µM),0.0292,107% (inactive)
N=C(NCCCCCCNC(=N)NC(=N)Nc1ccc(Cl)cc1)NC(=N)Nc1ccc(Cl)cc1 [chlorhexidine] (0.833333 µM),0.277,58% (active)
CC(=O)OC/C=C(C)/C=C/C=C(C)/C=C/C1=C(C)CCCC1(C)C [retinyl-acetate] (10 µM),-0.227,113% (inactive)
Cc1ncc(CSSCc2cnc(C)c(O)c2CO)c(CO)c1O [pyritinol] (10 µM),0.0152,100% (inactive)
O=C(CCCN1CCC(O)(c2ccc(Cl)cc2)CC1)c1ccc(F)cc1 [haloperidol] (10 µM),-0.0179,114% (inactive)
CC(C)(O)CNc1nc(Nc2ccnc(C(F)(F)F)c2)nc(-c2cccc(C(F)(F)F)n2)n1 [enasidenib] (10 µM),0.237,100% (inactive)
CCCC(=O)Nc1ncnc2c1ncn2[C@@H]1O[C@@H]2COP(=O)(O)O[C@H]2[C@H]1OC(=O)CCC [bucladesine] (10 µM),0.0459,104% (inactive)
O=C(Cc1ccc(-c2ccc(OCCN3CCOCC3)cc2)cn1)NCc1ccccc1 (10 µM),-0.5,112% (inactive)
COc1cc2c(NC3CCN(C)CC3)nc(N3CCCN(C)CC3)nc2cc1OCCOCCN(C)C (10 µM),0.108,110% (inactive)
C[C@@H](O)[C@H]1C(=O)N2C(C(=O)O)=C(S[C@@H]3CN[C@H](CNS(N)(=O)=O)C3)[C@H](C)[C@H]12 [doripenem] (10 µM),0.131,100% (inactive)
c1cc(OCCN2CCCCC2)cc(-c2n[nH]c3ccc(-c4nnc[nH]4)cc23)c1 (10 µM),0.363,94.5% (inactive)
CN1[C@@H]2CC[C@H]1C[C@@H](OC(=O)c1cc(Cl)cc(Cl)c1)C2 [bemesetron] (10 µM),0.216,89.5% (inactive)
O=C(NC(=O)c1c(F)cccc1F)Nc1cc(Cl)c(OC(F)(F)C(F)C(F)(F)F)cc1Cl (stereo not given) [lufenuron] (10 µM),-0.0435,111% (inactive)
CCn1c(-c2nonc2N)nc2cncc(C(=O)N3CC[C@H](N)C3)c21 (0.833333 µM),0.488,87% (inactive)
Cn1cc(-c2ccc3nnc(C(F)(F)c4ccc5ncccc5c4)n3n2)cn1 (10 µM),0.39,95.5% (inactive)

SMILES,morphology score [1],SARS-CoV-2 infection rate [2]
CCc1nn(CCO)c(CC)c1Oc1cc(C#N)cc(C#N)c1 [lersivirine] (10 µM),0.162,97% (inactive)
CNCCC=C1c2ccccc2C=Cc2ccccc21 [norcyclobenzaprine] (10 µM),0.314,81% (inactive)
C=CCN1CCc2nc(N)sc2CC1 [talipexole] (10 µM),-0.1,104% (inactive)
COC1=C[C@@H]2[C@@H]3Cc4ccc(OC)c(O)c4[C@]2(CCN3C)CC1=O [sinomenine] (10 µM),0.141,122% (inactive)
COC(=O)N[C@H](C(=O)N1CC2(CC2)C[C@H]1c1nc(-c2ccc3c(c2)C(F)(F)c2cc(-c4ccc5[nH]c([C@@H]6[C@H]7CC[C@H](C7)N6C(=O)[C@@H](NC(=O)OC)C(C)C)nc5c4)ccc2-3)c[nH]1)C(C)C [ledipasvir] (10 µM),0.191,99.5% (inactive)
Nc1cccc(-c2cc3c(Oc4cccc(O)c4)ncnc3[nH]2)c1 (0.833333 µM),0.0833,104% (inactive)
CNC(=O)c1cc(Oc2ccc(NC(=O)Nc3cc(C(C)(C)C)nn3-c3ccc4ncccc4c3)c(F)c2)ccn1 [rebastinib] (0.833333 µM),0.567,106% (inactive)
O=C(C[C@H]1CC(c2ccc(F)cc2F)=NO1)N1CCOCC1 (racemic) (10 µM),0.00815,103% (inactive)
Cc1c(Cn2c(C)nc3c(C(=O)O)cc(N4CCOCC4)cc32)cccc1C(F)(F)F (0.833333 µM),-0.135,118% (inactive)
CN(C)CCCNC(=O)c1ccc(-c2cc(O)c3ncccc3c2)cc1 (0.833333 µM),-0.00508,108% (inactive)
O=C(O)CCc1nc(-c2ccccc2)c(-c2ccccc2)o1 [oxaprozin] (10 µM),-0.00592,116% (inactive)
C=CCN1CC[C@]23CCCC[C@H]2[C@H]1Cc1ccc(O)cc13 [levallorphan] (10 µM),-0.0532,114% (inactive)
CC(=O)NCC(=O)N1[C@@H]2CC[C@H]1c1ccc(Nc3ncc(C(F)(F)F)c(NC4CCC4)n3)cc12 (0.833333 µM),-0.071,124% (inactive)
CN(CCOP(=O)(O)O)C(=N)N [creatinol-phosphate] (10 µM),0.077,95.5% (inactive)
Cc1cc2c(s1)Nc1ccccc1N=C2N1CCN(C)CC1 [olanzapine] (10 µM),-0.0599,108% (inactive)
O=C(Nc1ccc(S(=O)(=O)C(F)(F)F)cc1)C1=CCN(c2ncccc2C(F)(F)F)CC1 (10 µM),0.135,108% (inactive)
Cc1ccc(S(=O)(=O)N2CCC[C@H]2c2ccc(F)cc2)cc1 (10 µM),-0.114,110% (inactive)
CCCCCCCCCCC(C)(C)C(=O)Nc1c(OC)cc(OC)cc1OC (10 µM),-0.024,111% (inactive)
O=C(O)C(=O)c1cn(Cc2ccccc2)c2ccc(-c3ccc(OC(F)(F)F)cc3)cc12 [tiplaxtinin] (10 µM),0.0476,106% (inactive)
C[N+](C)(C)CC#CCN1CCCC1=O [oxotremorine-M] (10 µM),0.0604,89.5% (inactive)
